KB-V1 cytotox = qHTS assay for MDR1-selective chemotherapeutics: Primary screen using the drug-selected MDR subline cells KB-V1; KB-V1 MDR cells viability, CellTiter-Glo, 72 h; Potency, µM (top dose mostly 46.1 µM), hits mostly cytotoxic; actives 3.4% (n = 400,000); note: nearly all actives have a fitted effect of over 60% in size
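KB-V1 MDR subline cells in DMEM (phenol-red free, 10% FBS) exposed to compounds in qHTS concentration series for 72 h at 37 degrees C. Viability read by CellTiter-Glo luminescence; concentration-effect curves fitted after normalization and correction.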
SW480 rereplic = A quantitative high throughput screen for small molecules that induce DNA re-replication in SW480 colon adenocarcinoma cells; AID 624297, 2012; Potency, µM (titrated, usually from 46.1 µM), hits mostly activators; actives 1.8% (n = 340,000); SW480 DNA re-replication, Hoechst DNA content imaging, 48 h; note: nearly all actives have a fitted effect of over 55% in size
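SW480 cells exposed to compounds for 48 hr at 37 C, 5% CO2, then Hoechst-stained 40 min. Nuclear DNA content imaged by fluorescence scanning (405 nm excitation, 500-530 nm emission); re-replication scored as increased high-intensity nuclei.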
KCNH2 WT inh = qHTS for Inhibitors of KCHN2 3.1: Wildtype qHTS; Voltage-gated inwardly rectifying potassium channel KCNH2 (Homo sapiens), Q12809; AID 720551, 2013; actives 0.37% (n = 340,000); activity change, % at 1.84 µM; U2OS, BacMam KCNH2, thallium flux FluxOr; active compounds read low;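 active = maximum activity change below -70%; inconclusive = maximum activity change between -70% and -50%; inactive = maximum activity change above -50%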
Target sequence (Q12809 whole entry, looked up): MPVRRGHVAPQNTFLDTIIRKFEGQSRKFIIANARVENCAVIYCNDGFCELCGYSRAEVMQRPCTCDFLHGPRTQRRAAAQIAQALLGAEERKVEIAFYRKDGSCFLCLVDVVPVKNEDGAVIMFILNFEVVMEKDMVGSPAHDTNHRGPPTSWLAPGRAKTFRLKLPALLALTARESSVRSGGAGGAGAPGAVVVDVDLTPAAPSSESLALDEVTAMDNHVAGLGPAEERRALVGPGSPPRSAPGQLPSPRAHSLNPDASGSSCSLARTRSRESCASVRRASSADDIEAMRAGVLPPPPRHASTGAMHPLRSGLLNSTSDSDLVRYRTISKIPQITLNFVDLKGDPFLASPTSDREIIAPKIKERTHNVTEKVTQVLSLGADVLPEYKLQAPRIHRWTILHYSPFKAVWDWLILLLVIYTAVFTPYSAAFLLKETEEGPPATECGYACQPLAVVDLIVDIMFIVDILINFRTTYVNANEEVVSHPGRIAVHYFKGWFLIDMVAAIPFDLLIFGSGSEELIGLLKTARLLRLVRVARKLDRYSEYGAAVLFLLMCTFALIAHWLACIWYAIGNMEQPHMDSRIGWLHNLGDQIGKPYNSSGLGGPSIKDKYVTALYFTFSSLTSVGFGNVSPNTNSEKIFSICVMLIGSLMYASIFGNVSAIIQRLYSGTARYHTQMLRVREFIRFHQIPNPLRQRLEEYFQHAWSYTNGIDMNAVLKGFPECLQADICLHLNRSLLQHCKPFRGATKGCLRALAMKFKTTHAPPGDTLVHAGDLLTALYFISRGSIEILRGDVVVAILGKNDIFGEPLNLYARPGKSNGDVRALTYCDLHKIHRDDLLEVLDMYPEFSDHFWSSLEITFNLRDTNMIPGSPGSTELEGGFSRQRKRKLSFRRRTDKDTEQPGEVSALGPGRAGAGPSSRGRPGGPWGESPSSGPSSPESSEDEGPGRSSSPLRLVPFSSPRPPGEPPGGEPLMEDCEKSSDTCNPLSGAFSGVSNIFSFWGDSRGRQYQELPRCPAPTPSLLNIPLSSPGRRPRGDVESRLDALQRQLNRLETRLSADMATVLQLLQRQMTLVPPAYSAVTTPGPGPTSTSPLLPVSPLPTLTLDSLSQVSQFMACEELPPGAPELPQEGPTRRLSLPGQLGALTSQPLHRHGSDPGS
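U2OS cells transduced with wild-type KCNH2 virus are loaded with FluxOr dye for 45 min, and thallium flux is measured in kinetic reads before and after stimulation buffer. Rate constants are normalized to DMSO controls.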
MCF10A rereplic = A quantitative high throughput screen for small molecules that induce DNA re-replication in MCF 10a normal breast cells | MCF 10A DNA re-replication, Hoechst nuclear intensity, 48 h | Potency, µM (highest dose often 46.1 µM), hits mostly activators | actives 2.9% (n = 350,000) | AID 624296, 2012; note: nearly all actives have a fitted effect of over 50% in size
KCNH2 3.1 inh = qHTS for Inhibitors of KCHN2 3.1: Mutant qHTS. U2OS KCNH2 3.1, thallium flux FluxOr; active compounds read low. activity change, % (tested at about 1.8 µM). actives 0.95% (n = 340,000). Potassium voltage-gated channel subfamily H member 2, brain isoform KCNH2 3.1 (human);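 active = maximum activity change below -70%; inconclusive = maximum activity change from -70% to -50%; inactive = maximum activity change above -50%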;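 note: thallium influx rate constant from kinetic fluorescence after stimulation buffer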
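Thallium flux via FluxOr fluorescence (Red40 quencher, 45 min loading) in U2OS cells virally expressing the KCNH2 3.1 isoform (1.77 x 10^8 /mL virus, overnight at 37 C). Rate constants from 2-min kinetic reads post-stimulation, normalised to positive and negative controls.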
KB-3-1 tox = qHTS assay for MDR1-selective chemotherapeutics: Primary screen using the parental adenocarcinoma cell KB-3-1; AID 1347075, 2019; Potency, µM (doses to about 46.1 µM), actives largely listed as cytotoxic; actives 1.4% (n = 400,000); KB-3-1 viability, CellTiter-Glo ATP luminescence, 72 h; note: nearly all actives have a fitted effect of over 60% in size
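Multi-concentration cytotoxicity screen in KB-3-1 cells grown in DMEM lacking phenol red with 10% FBS. After 72 h at 37 °C with compound, ATP-dependent luminescence was recorded.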
A number is an active result; - = inactive; ? = inconclusive; . = no result shown; ! = not active in a repeat. A selection: hits, their analogues and other compounds. The true share with any hit is near 7.6%. Unless noted, calls come from the whole dose curve; as a rule, active = well fitted curve in the direction sought with a large enough effect; inconclusive = small, poorly fitted or top-dose-only effect, or another doubt; inactive = no such curve, though single readings can be large; an effect the other way counts as inactive or inconclusive.

SMILES	KB-V1 cytotox	SW480 rereplic	KCNH2 WT inh	MCF10A rereplic	KCNH2 3.1 inh	KB-3-1 tox
CCN1/C(=C/c2ccc3cc(C)cc(C)c3[n+]2CC)Sc2cc(C)ccc21	-	-	-	5.8µM	-	-
O=C(CCC1CCCC1)NCCS(=O)(=O)N1CCN(c2ccccc2)CC1	-	-	-	?	-	-
COc1ccc(NC(=O)NCCN2CCCCC2)cc1	-	-	-	-	-	-
S=C(NCCCc1cnc[nH]1)NCCCN(Cc1ccc(Cl)cc1)c1ncc(Br)cn1	-	.	.	.	.	-
COc1cccc(CNC(=O)c2cc(-c3ccc(Cl)cc3)n[nH]2)c1	-	.	.	.	.	-
NC(=O)c1ccccc1NC(=O)CSc1nc2c(c(=O)[nH]1)CCCC2	-	-	-	-	-	-
CC(C)n1c(O)c(N=Nc2ccc(Cl)nn2)c2ccccc21	12µM	-	-	-	-	-
COc1ccc(CC(=O)c2ccc(OC3OC(CO)C(O)C(O)C3O)cc2O)cc1 (stereo unspecified)	?	-	-95.0	-	-	-
NC(N)=NNC(=O)c1ccccc1Cl	-	-	-	-	-	-
CCN1/C(=C/c2ccc3cccc(C)c3[n+]2CC)Sc2ccccc21	-	-	-	-	-	?
COc1ccc(C)cc1-n1nnnc1SCC(=O)Nc1cc(C)on1	-	-	-	-	-	-
C=CCn1c(C)cc(C(=O)CSc2nnc(NCc3ccccc3)s2)c1C	10µM	?	-	3.7µM	-	13µM
Cc1ccc(Nc2nc(NCc3ccco3)nc3nccnc23)cc1C	-	.	.	.	.	-
CCN=C1S/C(=C\c2cn(C(C)=O)nc2-c2ccccc2)C(=O)N1CC	18µM	-	-	?	-	-
Cc1cccc(/C=N/Nc2cc(N3CCOCC3)nc(N3CCOCC3)n2)c1	14.6µM	2.06µM	-	?	-	?
O=C(c1ccc(CNS(=O)(=O)c2ccc(Br)cc2)cc1)N1CCCC1	?	-	.	-	-	-
O=C(COc1ccc([N+](=O)[O-])cc1)N(Cc1ccccc1)Cc1ccccc1	18.4µM	-	-	-	-	-
Cc1ccc(C)c(NS(=O)(=O)c2cc(C(=O)Nc3ccccc3-c3ccccc3)ccc2C)c1	4.61µM	-	-	-	-	?
O=C(N/N=C/c1ccccc1[N+](=O)[O-])c1ccc(CN2CCOCC2)cc1	-	-	-	-	-	-
NC(=S)NNc1cccc(Cl)c1	-	-	-	-	-82	-
CC(OC(=O)c1ccc(-c2ccc(O)cc2)cc1)C(=O)NC1CCCCC1C (stereo unspecified)	16µM	-	-	-	-	?
COc1ccc(-c2oc3ccc(-c4ccc5c(c4)OCO5)cc3c2-c2ccc(OC)nc2)cc1	?	-	-	-	-	-
Nc1c(C(=O)c2ccccc2)sc2nsc(SCCN3CCOCC3)c12	?	?	-	13µM	-	-
Nc1c(C(=O)N2CCCC2)sc2nc3c(cc12)CCCCCC3	?	-	-	14.6µM	-	-
COc1ccccc1C(=O)n1nc(-c2ccccc2)nc1NCc1ccc(Cl)cc1	14.6µM	.	.	.	.	?
SMILES	KB-V1 cytotox	SW480 rereplic	KCNH2 WT inh	MCF10A rereplic	KCNH2 3.1 inh	KB-3-1 tox
CC(C)CC(NC(=O)C1CCCCC1)C(=O)N1CCN(c2ccccn2)CC1 (stereo unspecified)	2.6µM	-	-	-	-	-
O=C(CCN1C(=O)/C(=C/c2ccc(F)cc2)SC1=S)NC1C=CS(=O)(=O)C1 (stereo unspecified)	?	-	-	?	-	-
O=C(NCCN1CCCCC1)Nc1cccc(F)c1	-	-	-	-	-	-
O=C(NCC1CCCO1)c1ccccc1NS(=O)(=O)c1cccc([N+](=O)[O-])c1 (stereo unspecified)	-	-	-	-	-	-
COc1ccccc1CNc1ccc(-c2nc(-c3ccco3)no2)cc1[N+](=O)[O-]	-	.	.	.	.	-
C#CCSC1=C(C#N)C(c2cccs2)C(C(=O)OCC)=C(C)N1 (stereo unspecified)	10µM	-	-	-	-	-
O=c1[nH]nc(-c2ccc(NCCO)c([N+](=O)[O-])c2)c2ccccc12	-	-	-	-	-	-
CCCc1c(-c2cccc(F)c2)ncn1Cc1ccccc1OC	?	.	.	.	.	-
S=c1[nH]c2ccccc2n1CCc1ccccc1	-	.	.	.	.	-
CCN(CC)c1ccc(NS(=O)(=O)c2cn(C)c(=O)n(C)c2=O)c(C)c1	-	-	-	-	-	?
Cc1ccc(S(=O)(=O)CCC(=O)c2ccc(O)cc2O)cc1	-	?	-	18.4µM	-	?
Cc1ccc2cc(CN(CCN3CCOCC3)Cc3nnnn3Cc3ccco3)c(=O)[nH]c2c1C	-	-	-	-	-	-
N#Cc1nc(Cc2ccccc2)oc1NCCCn1ccnc1	-	16µM	-	?	-	-
COc1ccc(CCNC(=O)CSc2nnc(Cc3cccn3C)n2C)cc1OC	-	-	-	-	.	-
CCSc1nnc(NC(=O)c2ccc(C)o2)s1	18µM	-	-	-	-	-
Cc1ccc([N+](=O)[O-])cc1NC(=O)CN(C(=O)c1ccc(Cl)cc1)C1CCCCC1	23.1µM	-	-	-	-	?
Cc1ccnc(NC(=O)CCC(=O)N(CC(=O)NC(C)(C)C)c2ccc3c(c2)OCCO3)c1	-	-	-	-	-	?
N#CCN(C(=O)COC(=O)CCCNC(=O)c1ccc(Cl)cc1)c1ccccc1	20.6µM	-	-	-	-	-

Screening results from PubChem BioAssay.
